In all, about 33,000 sequences were measured (“E-score (-0.5 to 0.5)”: median about -0.012, highest 2% from about 0.29 on). For the sample, the highest values were picked, then their nearest neighbours and some sequences at random.
Each sequence was assayed against T1, Ybr033w (UniProt P38073) (assay: PBM E-score (8-mer binding enrichment) (E-score (-0.5 to 0.5)); higher = stronger / more preferred TF binding). Conditions: protein concentration: 200 nM; construct: GST-full length.
T1 sequence: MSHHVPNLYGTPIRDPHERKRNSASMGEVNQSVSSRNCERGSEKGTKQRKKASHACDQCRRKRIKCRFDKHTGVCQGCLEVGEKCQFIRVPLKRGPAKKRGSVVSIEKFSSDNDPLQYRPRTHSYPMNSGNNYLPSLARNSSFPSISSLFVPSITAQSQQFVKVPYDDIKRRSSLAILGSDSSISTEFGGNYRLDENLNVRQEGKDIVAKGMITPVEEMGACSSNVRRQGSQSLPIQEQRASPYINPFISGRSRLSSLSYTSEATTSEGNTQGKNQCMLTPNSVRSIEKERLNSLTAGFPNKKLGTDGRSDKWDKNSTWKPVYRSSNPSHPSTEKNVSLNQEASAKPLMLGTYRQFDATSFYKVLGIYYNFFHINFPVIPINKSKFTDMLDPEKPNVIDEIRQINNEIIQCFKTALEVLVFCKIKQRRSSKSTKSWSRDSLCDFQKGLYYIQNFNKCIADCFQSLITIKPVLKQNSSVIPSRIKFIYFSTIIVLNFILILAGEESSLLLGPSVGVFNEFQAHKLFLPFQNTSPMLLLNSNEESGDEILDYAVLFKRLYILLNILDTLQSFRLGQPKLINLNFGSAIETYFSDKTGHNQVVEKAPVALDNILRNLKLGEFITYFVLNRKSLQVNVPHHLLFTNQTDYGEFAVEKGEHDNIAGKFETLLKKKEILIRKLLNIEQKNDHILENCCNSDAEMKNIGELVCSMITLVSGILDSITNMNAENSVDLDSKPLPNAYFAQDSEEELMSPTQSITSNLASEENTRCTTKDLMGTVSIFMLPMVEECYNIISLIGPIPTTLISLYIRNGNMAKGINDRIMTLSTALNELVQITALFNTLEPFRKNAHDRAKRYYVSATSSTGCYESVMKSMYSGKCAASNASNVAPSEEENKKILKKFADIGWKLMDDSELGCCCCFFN
Method: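 Universal 'all 10-mer' protein binding microarrays (Agilent AMADID 015681) probed with GST-tagged S. cerevisiae TFs (full-length or DBD) made by in vitro transcription/translation (PURExpress), about 100-200 nM. Bound TF was detected with fluorescent anti-GST. Each ungapped 8-mer (which stands for itself and its reverse complement) is scored by the PBM enrichment score (E-score), a modified Wilcoxon-Mann-Whitney statistic from -0.5 to +0.5, computed with the Universal PBM Analysis Suite. Scale: above 0.35 generally sequence-specific binding.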

| Sequence | PBM E-score |
| --- | --- |
| ATTTGTTA | 0.185 |
| CGTAATTA | 0.29 |
| CTGGCCGC | -0.0871 |
| GTAATATA | 0.299 |
| ACTGCGAA | -0.0623 |
| CCAGAAAG | 0.171 |
| AACAACTT | 0.291 |
| CAAGCCAG | -0.0473 |
| TATCACAA | 0.18 |
| AATCCACT | 0.193 |
| TATTACGA | 0.297 |
| ACAACCAT | 0.297 |
| GACTTATA | 0.293 |
| CTTTTACC | 0.101 |
| CCTACCGC | -0.292 |
| TGGGTGAA | 0.15 |
| AGACTGCC | -0.219 |
| AGCCACGA | -0.228 |
| GCTATTAC | -0.0504 |
| ATAATTTA | 0.338 |
| CTTATCCA | 0.0666 |
| AATTGATA | 0.255 |

| Sequence | PBM E-score |
| --- | --- |
| CAGTATCA | -0.0137 |
| CCGGAATC | -0.0781 |
| AATTTTTA | 0.256 |
| GGATAATA | 0.349 |
| GATCTCCA | -0.0356 |
| CTGTGTTA | -0.00531 |
| AGGCTCAT | -0.0489 |
| CAGGTCGA | 0.141 |
| CTTTGGTC | 0.0811 |
| ATTTAATC | 0.352 |
| CCGGGCGA | -0.226 |
| ATTCTAGC | 0.0909 |
| ACCAGCAC | -0.0392 |
| GGGCTGAA | 0.0197 |
| ATTAACTA | 0.181 |
| CTTCCATC | -0.00237 |
| CATTTATC | 0.278 |
| ACCAGCAT | 0.0255 |
| CTCGTCTA | -0.0771 |
| GTAGATAA | 0.333 |
| CGATAATA | 0.0851 |
| CTAATTCC | 0.0934 |

| Sequence | PBM E-score |
| --- | --- |
| CCGGATGC | -0.178 |
| GAATAATA | 0.395 |
| AAGTTATA | 0.166 |
| AAAAATTC | 0.228 |
| CATCTCAA | 0.119 |
| GATCTTGC | 0.0857 |
| ATCTTTAC | 0.203 |
| GATGTTCA | -0.079 |
| GTAGACTA | -0.131 |
| AGGATTAC | 0.106 |
| ACTTGTTC | 0.25 |
| AATATTTA | 0.318 |
| TGCTACCA | -0.0533 |
| AGATGCAG | 0.0243 |
| GGCCACCC | -0.214 |
| CGCATAAA | 0.297 |
| CAAAATAC | 0.217 |
| AAAAAATA | 0.278 |
| AATTGATC | 0.354 |
| CCATCTGA | 0.0862 |
| GAGAGATC | -0.00339 |
| CTGATAGC | -0.0429 |

| Sequence | PBM E-score |
| --- | --- |
| GATTAAGA | 0.213 |
| CAGCCGTC | -0.0893 |
| AAATTCTA | 0.217 |
| TAATATTA | 0.342 |
| AAAAATAT | 0.349 |
| CTGCAAAC | 0.0506 |
| AGCCCAAT | -0.125 |
| AGTGGACA | 0.0894 |
| AGAAATAA | 0.36 |
| GCTTATGA | -0.0277 |
| CAATATAC | 0.0977 |
| GTGATTAA | 0.291 |
| TCATATAA | 0.179 |
| AAATCGGC | -0.158 |
| AATTATCA | 0.324 |
| CGTCTGGC | 0.0541 |
| AGTGGTAG | 0.0179 |
| CTGGAACC | -0.209 |
| ACTATTAC | 0.134 |
| AATGCCAA | 0.112 |
| CATAATTA | 0.284 |

From the supplement of paper PMC3334620
